The whole screen tested about 330,000 compounds, of which about 880 (0.27%) were called active. Inconclusive results (about 1%) are left out. No rule for the calls is given here. Not all results are given here.
Test: beta-lactam sensitization of Mtb H37Rv, H37Rv (AID 434955);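 also: growth measured after seven days incubation then overnight dye step; 0% = bacteria only wells and 100% = bacteria with antibiotic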
Details: M. tuberculosis H37Rv growth with meropenem, percent inhibition, at 25 µM
[1] = measured here: primary screen without meropenem

Structure (SMILES)	inhibition (stronger effect = higher value)	inhibition [1] [%]
COCCNC(=O)C(c1ccc(O)cc1)N(C(=O)CCC(=O)Nc1nccs1)c1ccc(C)cc1 (stereo not drawn)	-3.29% (inactive)	-1.6
O=C(Cn1cnc2c(cnn2-c2ccc(F)cc2)c1=O)NCCc1ccccc1	8.42% (inactive)	5.1
CCOC(=O)C1CCN(C(=O)Cc2c(C(=O)O)[nH]c3ccccc23)CC1	11.4% (inactive)	8.1
COCc1cc(C)nc2sc3c(=O)n(-c4cccc5ccccc45)nnc3c12	41.4% (inactive)	-9.11
CN(c1ccccc1)S(=O)(=O)c1cccc(C(=O)NNC(=O)c2ccncc2)c1	-14.5% (inactive)	10.4
COc1ccccc1C(=O)N/C(=C/c1ccco1)C(=O)Nc1ccc(C(=O)O)cc1	5.03% (inactive)	3.35
CCOC(=O)C(=O)C1C(=O)Nc2ccccc21 (stereo not drawn)	5.13% (inactive)	3
COc1cc(NS(=O)(=O)c2ccc(NC(=O)c3ccc(S(=O)(=O)N4CCCCC4)cc3)cc2)ncn1	-5.84% (inactive)	-4.25
Cc1ccc(C(=O)N2CCC(n3nccc3NC(=O)Nc3cccc(F)c3)CC2)cn1	-9.41% (inactive)	-4.97
COc1ccccc1N(C(=O)Cn1nnc2ccccc21)C(C(=O)NCc1ccco1)c1ccc(C)o1 (stereo not drawn)	-4.29% (inactive)	-5.41
CCN(Cc1nc2ccccc2c(=O)[nH]1)Cc1cc(=O)oc2cc(C)c(C)cc12	1.77% (inactive)	-4.21
COc1cccc(N2CC(NC(=O)c3ccc4ccccc4c3)CC2=O)c1 (stereo not drawn)	-3.62% (inactive)	10.2
O=C(CC1OC(=O)c2ccccc21)NC1CCCCC1 (stereo not drawn)	2.15% (inactive)	2.66
COc1ccccc1CCCNC(=O)C1CCC(=O)N(CCN2CCOCC2)C1 (stereo not drawn)	1.01% (inactive)	-9.27
Cc1cc(C)c2nc3nc(C)cc(C)c3c(N)c2c1	6.08% (inactive)	4.53
CCC(C)N(C(=O)COC(=O)c1nc(Cl)ccc1Cl)C1CCS(=O)(=O)C1 (stereo not drawn)	-10.3% (inactive)	-10.3
CCn1c(CNC(=O)c2ccco2)nnc1SCC(=O)Nc1cccc(F)c1	-8.4% (inactive)	-1.57
O=c1cc(CN2CCN(c3cccc(Cl)c3)CC2)c2cc3c(cc2o1)CCCC3	-11.5% (inactive)	1.9
COc1ccc(-c2ccc(OC(=O)NC3CCS(=O)(=O)C3)cc2)cc1 (stereo not drawn)	87.1% (inactive)	66.5
COCCOC(=O)C1=C(C)NC(=O)NC1c1cc2c(cc1Br)OCO2 (stereo not drawn)	-3.19% (inactive)	0.53

Structure (SMILES)	inhibition (stronger effect = higher value)	inhibition [1] [%]
Cc1ccc(C(=O)N2CCN(S(=O)(=O)N3CCOCC3)CC2)cc1	-7.62% (inactive)	-3.45
CC(C)Cc1ccc(S(=O)(=O)N2CCN(C(=O)c3ccco3)CC2)cc1	1.6% (inactive)	-4.13
C/C(=N/O)c1ccc(N2C(=O)C3C4C=CC(C3C2=O)C2C3C(=O)N(c5ccc(/C(C)=N/O)cc5)C(=O)C3C42)cc1 (stereo not drawn)	-4.77% (inactive)	-7.58
Cc1ccc(S(=O)(=O)N(CC(O)CN2C(=O)NC(C)(C)C2=O)c2cccc([N+](=O)[O-])c2)cc1 (stereo not drawn)	16.4% (inactive)	4.68
CC/S(CC1CC1(Cl)Cl)=N\S(=O)(=O)c1ccc(C)cc1 (stereo not drawn)	-10.6% (inactive)	-11.9
CCOc1cc(NC(=O)CCl)c(OCC)cc1NC(C)=O	90.5% (inactive)	98.2
CC(C)CCOc1ccc(C(=O)C[N+]2(C)CCOCC2)cc1	-6.59% (inactive)	4.15
COC(=O)C(C)N=Cc1ccccc1 (stereo not drawn)	-4.31% (inactive)	0.46
O=C(C1CC(=O)N(C2CCCCC2)C1)N1CCN(c2ccccc2)CC1 (stereo not drawn)	0.44% (inactive)	1.29
O=[N+]([O-])c1c(NCCO)cc(Sc2nc3ccccc3s2)c2nonc12	95.6% (inactive)	96
O=C(NCc1ccc2c(c1)OCO2)c1cc([N+](=O)[O-])ccc1N1CCOCC1	-1.78% (inactive)	-2.18
COc1ccc(NC(=O)COc2ccc(C(=O)c3ccc(F)cc3)cc2)cc1S(N)(=O)=O	7.84% (inactive)	10.7
N#Cc1ccc(COC(=O)Cn2nnc(-c3ccccc3)n2)cc1	2.69% (inactive)	0.73
O=C(COC(=O)Cc1ccccc1F)NNC(=O)c1ccc(Cl)cc1	-6.06% (inactive)	20.8
CC(=O)Nc1ccc(NC(=O)CSc2nnnn2-c2ccccc2F)cc1	-2.11% (inactive)	-2.67
CC(C)c1nc(CNC(=O)CC2C(=O)NCCN2Cc2ccoc2)cs1 (stereo not drawn)	-7.57% (inactive)	-8.36
O=C(CC1SC(=Nc2ccccc2F)N(CCN2CCOCC2)C1=O)Nc1ccc(F)cc1F (stereo not drawn)	3.51% (inactive)	2.75
CCc1ccc(-c2cc3c(=O)n(CC(=O)NCCCN4CCN(Cc5ccccc5)CC4)nc(C)n3n2)cc1	99.7% (inactive)	99.5
CO/N=C(/CS(=O)(=O)c1ccc(Br)cc1)c1ccc(OC)cc1	-4.01% (inactive)	-5.94
